The source of these data is PubChem BioAssay (EPA / NIEHS).

The subject of assay [1] is Sodium/Iodide Symporter (NIS), SLC5A5 (gene 6528). Briefly: CPHEA_Stoker_NIS_Inhibition_RAIU: CPHEA's Radioactive Iodide Uptake (RAIU) Assay for Sodium/Iodide Symporter (NIS) Inhibition, Stoker and Laws Labs (AID 2283841). The gist of the method: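 Iodide uptake read as CPM of intracellular 125I (final 329 pM) after 2 h room-temperature exposure in HEPES-buffered HBSS, pH 7.4. Human NIS-expressing HEK293T cells; six concentrations 0.001–100 uM, 0.5% DMSO, normalised to DMSO wells.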

The target of assay [2] is human Thyroid hormone Receptor alpha (TRa), THRA (gene 7067) (UniProt P10827). Briefly: ATG_hTRa_XSP2: Attagene TRANS-FACTORIAL Multi-Species (XSP2) HepG2 Assay for human Thyroid hormone Receptor alpha (TRa) (AID 2283838). Summed up: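 HepG2 cells were transiently transfected with GAL4-UAS reporter units for chimeric human TRa-Gal4 and dosed for 24 hours, with 3 nM 6-alpha-fluorotestosterone and 1.5 nM norgestrel present. Reporter mRNA was quantified by RT-PCR, FAM labelling and capillary electrophoresis, with gain of signal fitted versus DMSO.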

For assay [3], the target named is frog Thyroid hormone Receptor alpha (TRa), thra-a (gene 397942) (UniProt P15204). Briefly: ATG_frTRa_XSP2: Attagene TRANS-FACTORIAL Multi-Species (XSP2) HepG2 Assay for frog Thyroid hormone Receptor alpha (TRa) (AID 2283839). The gist of the method: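 HepG2 cells transiently transfected with multiplexed GAL4-UAS reporter units expressing chimeric frog TRα-Gal4; reporter mRNA read 24 h after dosing by RT-PCR, FAM-labelled primer extension, HpaI digest and capillary electrophoresis. Gain of signal fitted versus DMSO.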

The target in assay [4] is human Thyroid hormone Receptor beta (TRb), THRB (gene 7068) (UniProt P10828). Description: ATG_hTRb_XSP2: Attagene TRANS-FACTORIAL Multi-Species (XSP2) HepG2 Assay for human Thyroid hormone Receptor beta (TRb) (AID 2283840).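 Further: actives raise reporter mRNA so potency reflects agonist-like gain of signal.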 The gist of the method:
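HepG2 cells were transiently transfected with GAL4-UAS multiplexed reporter units expressing chimeric NR-Gal4 proteins, dosed 24 h; reporter mRNA was quantified by RT-PCR, fluorescent labeling, HpaI digestion and capillary electrophoresis, fitted for gain of signal versus DMSO.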

Assay [5] can be described thus: CPHEA_Stoker_NIS_Cytotoxicity: Cytotoxicity Assessment for CPHEA's Radioactive Iodide Uptake (RAIU) Assay for Sodium/Iodide Symporter (NIS) Inhibition, Stoker and Laws Labs (AID 2283897).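 On AC50: active means loss of ATP signal versus DMSO meaning cytotoxicity.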 Summed up:
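CellTiter-Glo ATP luminescence gauged viability in HEK293T cells expressing human NIS after 2 h chemical exposure. Concentrations ran 0.001–100 uM in 0.5% DMSO; DMSO served as baseline for the loss-of-signal fit.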

A short description of assay [6]: CEETOX_H295R_11DCORT_noMTC: CeeTox H295R High-throughput Steroidogenesis Assay for 11-Deoxycortisol (11DCORT), maximum tolerated concentration (MTC) filtered results only (AID 2283911; active means hit-call score of the fitted dose curve at least 0.9, where 1 is the maximum; inactive means score below 0.9). As to conditions: actives raise or lower the signal. Summed up: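 HPLC-MS/MS read-out of 11-deoxycortisol after MTBE extraction of H295R medium. Cells: forskolin 10 uM pre-stimulation 48 h, chemical 48 h, 0.1% DMSO final. Bidirectional fit vs DMSO baseline; no MTC filtering.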

A short description of assay [7]: CEETOX_H295R_OHPREG_noMTC: CeeTox H295R High-throughput Steroidogenesis Assay for OH-Pregnenolone (OHPREG), maximum tolerated concentration (MTC) filtered results only (AID 2283912; active means hit-call score of the fitted dose curve at least 0.9, where 1 is the maximum; inactive means score below 0.9). The note with it: actives raise or lower the signal. The gist of the method: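 Steroidogenesis in H295R cells (OECD 456, modified): after 48 h forskolin priming and 48 h chemical treatment, secreted 17alpha-hydroxypregnenolone is measured by HPLC-MS/MS. Activity is fitted in both directions against DMSO; concentrations are not filtered by MTT-based MTC.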

The nature of assay [8]: CEETOX_H295R_OHPROG_noMTC: CeeTox H295R High-throughput Steroidogenesis Assay for OH-Progesterone (OHPROG), maximum tolerated concentration (MTC) filtered results only (AID 2283914; active means hit-call score of the fitted dose curve at least 0.9, where 1 is the maximum; inactive means score below 0.9). As to conditions: actives raise or lower the signal. The gist of the method: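 Forskolin 10 uM, 48 h prestim → test cmpd in DMSO (0.1% final), 48 h → medium MTBE extraction → LC-MS/MS quant of 17alpha-OH-progesterone. Bidirectional fit vs DMSO; no MTT-based MTC filtering.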

The nature of assay [9]: CEETOX_H295R_CORTISOL_noMTC: CeeTox H295R High-throughput Steroidogenesis Assay for Cortisol, maximum tolerated concentration (MTC) filtered results only (AID 2283916; active means hit-call score of the fitted dose curve at least 0.9, where 1 is the maximum; inactive means score below 0.9). The note with it: actives raise or lower the signal. The gist of the method:
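Cortisol secretion measured by LC-MS/MS after 48 h chemical treatment (final 0.1% DMSO) of forskolin-primed (10 uM, 48 h) H295R cells; gain or loss fitted relative to DMSO, without maximum-tolerated-concentration filtering.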

Assay [10] can be described thus: CEETOX_H295R_ANDR_noMTC: CeeTox H295R High-throughput Steroidogenesis Assay for Androstenedione (ANDR), maximum tolerated concentration (MTC) filtered results only (AID 2283915; active means hit-call score of the fitted dose curve at least 0.9, where 1 is the maximum; inactive means score below 0.9). The note with it: actives raise or lower the signal. Summed up:
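H295R cells, passage 10 or below, prestimulated 48 h with 10 uM forskolin, then exposed 48 h to chemical in 0.1% DMSO. Medium androstenedione extracted with MTBE, quantified by HPLC-MS/MS; concentrations not MTC-filtered; bidirectional fit versus DMSO.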

Each structure is given as a SMILES string. Results filed as inconclusive are left out. Calls of active or inactive are those of the source. How the source made its calls, unless noted: active means hit-call score of the fitted dose curve at least 0.9, where 1 is the maximum; inconclusive means response in the unintended direction; inactive means score below 0.9.

human Thyroid hormone Receptor beta (TRb), THRB (gene 7068), sequence (P10828 whole entry, looked up, the tested form may be a part): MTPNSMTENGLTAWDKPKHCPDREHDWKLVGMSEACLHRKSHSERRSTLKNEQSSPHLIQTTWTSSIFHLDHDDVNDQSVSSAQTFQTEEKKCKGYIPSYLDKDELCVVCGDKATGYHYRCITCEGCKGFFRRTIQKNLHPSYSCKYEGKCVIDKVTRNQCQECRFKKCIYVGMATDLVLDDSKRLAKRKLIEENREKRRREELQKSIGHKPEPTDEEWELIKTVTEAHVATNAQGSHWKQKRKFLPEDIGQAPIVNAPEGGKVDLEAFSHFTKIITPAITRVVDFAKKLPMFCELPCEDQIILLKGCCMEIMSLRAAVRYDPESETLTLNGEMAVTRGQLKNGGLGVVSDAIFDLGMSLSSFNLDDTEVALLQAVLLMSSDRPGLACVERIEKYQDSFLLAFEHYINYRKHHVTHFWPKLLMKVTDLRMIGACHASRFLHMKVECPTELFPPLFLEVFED
human Thyroid hormone Receptor alpha (TRa), THRA (gene 7067), sequence (P10827 whole entry, looked up, the tested form may be a part): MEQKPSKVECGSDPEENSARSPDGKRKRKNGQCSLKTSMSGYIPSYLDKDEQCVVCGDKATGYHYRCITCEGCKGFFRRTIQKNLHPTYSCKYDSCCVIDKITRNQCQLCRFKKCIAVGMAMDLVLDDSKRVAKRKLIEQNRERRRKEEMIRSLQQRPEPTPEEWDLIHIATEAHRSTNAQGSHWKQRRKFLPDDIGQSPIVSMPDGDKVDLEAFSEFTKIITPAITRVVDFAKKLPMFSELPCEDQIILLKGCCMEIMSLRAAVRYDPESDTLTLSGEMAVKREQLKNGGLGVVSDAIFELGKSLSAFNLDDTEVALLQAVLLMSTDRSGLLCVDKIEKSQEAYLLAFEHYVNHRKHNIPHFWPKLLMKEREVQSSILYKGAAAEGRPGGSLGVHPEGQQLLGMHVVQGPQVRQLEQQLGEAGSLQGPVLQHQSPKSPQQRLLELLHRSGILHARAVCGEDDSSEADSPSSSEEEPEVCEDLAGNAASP
frog Thyroid hormone Receptor alpha (TRa), thra-a (gene 397942), sequence (P15204 whole entry, looked up, the tested form may be a part): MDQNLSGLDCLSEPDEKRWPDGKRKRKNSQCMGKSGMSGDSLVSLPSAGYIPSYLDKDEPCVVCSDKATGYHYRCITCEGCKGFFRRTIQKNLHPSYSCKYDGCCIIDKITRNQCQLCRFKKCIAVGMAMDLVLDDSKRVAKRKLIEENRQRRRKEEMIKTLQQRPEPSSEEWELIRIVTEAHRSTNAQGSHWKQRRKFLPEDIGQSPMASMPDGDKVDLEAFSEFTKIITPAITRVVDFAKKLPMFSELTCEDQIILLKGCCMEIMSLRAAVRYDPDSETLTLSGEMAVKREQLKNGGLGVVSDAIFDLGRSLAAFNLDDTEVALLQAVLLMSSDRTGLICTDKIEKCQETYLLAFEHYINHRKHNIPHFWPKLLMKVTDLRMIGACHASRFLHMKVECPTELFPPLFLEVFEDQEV

Consider `O=S(=O)(O)C(F)(F)C(F)(F)C(F)(F)C(F)(F)C(F)(F)C(F)(F)C(F)(F)F`, for which, in assay [1], the AC50 is 2.31 µM (active).

For the compound `c1ccc(B(c2ccccc2)c2ccccc2)cc1`, the outcome in assay [2], in assay [3] and in assay [4] was inactive.

Consider `CCCCCCOC(=O)c1ccccc1O`, for which the result in [1] and in assay [5] was inactive.

Consider `CC(Cc1ccc(O)c(O)c1)C(C)Cc1ccc(O)c(O)c1` (configuration not stated), for which the AC50 in assay [5] was 84 µM (active).

With `C=CC(=O)OCC(F)(F)C(F)(F)C(F)(F)C(F)(F)C(F)(F)C(F)(F)C(F)(F)F`, the outcome in assay [1] was inactive.

For `CC(C)OC(=O)c1ccccc1C(=O)OC(C)C`, the compound was classed as inactive in assay [6], in assay [7], in assay [8] and in assay [9].

`C=C(C)C(=O)OCC(F)(F)C(F)(F)C(F)(F)C(F)(F)C(F)(F)C(F)(F)C(F)(F)F`: in assay [1], the result was inactive.

As for `FC(F)(F)C(F)(F)C(F)(F)N(C(F)(F)C(F)(F)C(F)(F)F)C(F)(F)C(F)(F)C(F)(F)F`, the outcome in assay [1] was inactive.

For `COC(=O)C1CCC(C(=O)OC)CC1` (configuration not stated), the call in assay [7] and in assay [8] was inactive.

Consider `FC(F)(F)C(F)(F)C(F)(F)C(F)(F)CCI`, for which the result in [1] was inactive.

Turning to `C=CC(=O)OCC(F)(F)C(F)(F)C(F)(F)C(F)(F)COC(=O)C=C`, the result in [1] was inactive.

Consider `C#C[C@]1(O)CC[C@H]2[C@@H]3CCc4cc(OC)ccc4[C@H]3CC[C@@]21C`, for which the call in assay [2] and in [3] was inactive. The AC50 in assay [4] is 0.0262 µM (active).

Take `O=C(OCCOCCOCCOC(=O)c1ccccc1)c1ccccc1`: the outcome in [2], in [3], in [4], in [1] and in assay [5] was inactive.

As to `OCC(F)(F)C(F)(F)C(F)(F)C(F)(F)C(F)(F)C(F)F`, the result in assay [1] was inactive.

Turning to `FC(F)(F)C(F)(F)C(F)(F)C(F)(F)C(F)(F)CCI`, in assay [1], the AC50 was 13.3 µM (active).

`OCC(F)(F)C(F)(F)C(F)(F)C(F)(F)C(F)(F)C(F)(F)F`: the result in assay [1] was inactive.

`O=S(=O)(OCCOC(F)(F)F)C(F)(F)F`: the outcome in assay [1] was inactive.

`C(=C(c1ccccc1)c1ccccc1)c1ccccc1`: the compound was classed as inactive in [2], in assay [3], in assay [4], in assay [1] and in [5].

Take `CCCCCCCOC(=O)c1ccccc1C(=O)OCCCCCCC`: the compound was called inactive in assay [6], in [7], in [8], in assay [10] and in [9].

`OCCCC(F)(F)C(F)(F)C(F)(F)C(F)(F)C(F)(F)C(F)(F)C(F)(F)F`: in assay [1], the result was inactive.

For `O=C(O)C(F)(F)C(F)(F)C(F)(F)C(F)(F)C(F)(F)C(F)(F)C(F)(F)C(F)(F)C(F)(F)C(F)(F)C(F)(F)C(F)(F)F`, in assay [1], the result was inactive.

With `Cc1ccc(S(=O)(=O)OCC(F)(F)C(F)(F)C(F)(F)C(F)(F)C(F)(F)C(F)F)cc1`, in [1], the result was inactive.

Regarding `O=C(CC(=O)C(F)(F)C(F)(F)F)C(F)(F)F`, the AC50 in assay [1] is 9.92 µM (active).

Turning to `O=C(O)C(F)(F)C(F)(F)C(F)(F)C(F)(F)C(F)(F)C(F)(F)C(F)(F)C(F)(F)C(F)(F)C(F)(F)C(F)(F)C(F)(F)C(F)(F)F`, the result in assay [1] was inactive.

On to `O=C(O)C(F)(F)C(F)(F)C(F)(F)C(F)(F)C(F)(F)C(F)(F)C(F)(F)C(F)(F)Cl`, for which the AC50 in assay [1] is 33.6 µM (active).

On to `O=C(O)C(F)(F)C(F)(F)C(F)(F)C(F)(F)C(F)(F)C(F)(F)C(F)(F)C(F)(F)C(F)(F)C(F)F`, for which the AC50 in assay [1] was 21.7 µM (active).

As a reminder, the AC50 is the concentration at which the activity in the assay is half-maximal.
